For part of these data: Entries with a potency or affinity are not part of this list.
Experiments:
Set-up in all cases: scale not given: direction of the effect not stated beside the values
[1] = target: Protein translocase subunit SecA (Escherichia coli (strain K12)) (UniProt P10408); assay: Assay to Identify E. coli SecA ATPase Inhibitors; assay type: functional; details: 30 µM
[2] = target: T1, Ubiquitin-activating enzyme e1, putative (Leishmania donovani (strain BPK282A1)) (UniProt E9BSI1); assay: Leishmania donovani Ubiquitin Activating Enzyme (LdE1); assay type: functional; details: 30 µM
T1 sequence (whole entry): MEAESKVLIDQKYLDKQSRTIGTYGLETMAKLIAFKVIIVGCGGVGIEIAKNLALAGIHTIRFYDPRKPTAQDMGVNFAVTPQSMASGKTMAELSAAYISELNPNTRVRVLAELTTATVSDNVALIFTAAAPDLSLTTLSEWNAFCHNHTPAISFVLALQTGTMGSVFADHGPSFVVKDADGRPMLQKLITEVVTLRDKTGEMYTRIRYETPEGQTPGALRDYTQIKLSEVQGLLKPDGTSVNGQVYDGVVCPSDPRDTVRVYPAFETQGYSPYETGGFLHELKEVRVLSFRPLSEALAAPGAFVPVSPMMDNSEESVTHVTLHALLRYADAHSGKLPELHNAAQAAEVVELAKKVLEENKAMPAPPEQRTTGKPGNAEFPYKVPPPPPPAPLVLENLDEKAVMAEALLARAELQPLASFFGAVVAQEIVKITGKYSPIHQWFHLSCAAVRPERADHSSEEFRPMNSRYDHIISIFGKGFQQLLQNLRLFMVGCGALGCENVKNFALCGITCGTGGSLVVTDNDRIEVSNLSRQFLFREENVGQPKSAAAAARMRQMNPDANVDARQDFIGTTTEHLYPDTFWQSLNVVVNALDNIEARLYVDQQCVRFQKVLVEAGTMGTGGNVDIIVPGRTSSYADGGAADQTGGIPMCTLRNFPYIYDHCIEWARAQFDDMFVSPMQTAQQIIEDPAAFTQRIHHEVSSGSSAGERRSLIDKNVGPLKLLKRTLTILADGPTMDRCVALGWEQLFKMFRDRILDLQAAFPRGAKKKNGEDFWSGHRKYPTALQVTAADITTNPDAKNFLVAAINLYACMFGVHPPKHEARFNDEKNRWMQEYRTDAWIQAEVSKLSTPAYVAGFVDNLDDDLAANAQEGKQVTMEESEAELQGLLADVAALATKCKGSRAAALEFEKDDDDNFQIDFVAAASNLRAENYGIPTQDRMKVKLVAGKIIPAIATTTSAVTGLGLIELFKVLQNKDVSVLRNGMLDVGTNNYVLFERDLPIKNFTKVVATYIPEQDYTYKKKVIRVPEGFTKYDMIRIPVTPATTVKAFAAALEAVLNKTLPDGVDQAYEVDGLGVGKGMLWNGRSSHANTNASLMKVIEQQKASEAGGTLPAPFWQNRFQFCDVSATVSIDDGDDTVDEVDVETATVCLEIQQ

[3] = target: Sialic acid-binding Ig-like lectin 9 (Homo sapiens) (UniProt Q9Y336); assay: Hs-Siglec9 ALPHAscreen SOP 20170721; details: 10 µM
Sialic acid-binding Ig-like lectin 9 (Homo sapiens), sequence (Q9Y336 whole entry): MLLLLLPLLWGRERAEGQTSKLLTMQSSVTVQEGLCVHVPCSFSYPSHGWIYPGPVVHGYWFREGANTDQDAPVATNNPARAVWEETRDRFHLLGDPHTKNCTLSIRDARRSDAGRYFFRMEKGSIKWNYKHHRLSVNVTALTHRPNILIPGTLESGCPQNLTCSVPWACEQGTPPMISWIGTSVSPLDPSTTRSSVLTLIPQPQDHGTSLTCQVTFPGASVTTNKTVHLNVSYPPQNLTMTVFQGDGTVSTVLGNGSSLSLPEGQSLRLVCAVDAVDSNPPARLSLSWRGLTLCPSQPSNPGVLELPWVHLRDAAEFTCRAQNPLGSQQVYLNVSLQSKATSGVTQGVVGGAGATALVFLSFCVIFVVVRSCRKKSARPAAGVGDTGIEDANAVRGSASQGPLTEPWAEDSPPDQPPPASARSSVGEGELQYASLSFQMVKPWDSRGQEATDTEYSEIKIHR

Trypanosoma cruzi = assay: Trypanosoma cruzi phosphomannomutase and mannose-1-phosphate guanylyltransferase assay; assay type: functional; details: 10 µM
[4] = target: T2, Arginase-2, mitochondrial (Homo sapiens) (UniProt P78540); assay: in vitro enzyme assay to detect the production of urea directly proportional to the activity of Arginase II; assay type: functional; details: 33.3 µM; further: in the data most compounds retested in dose-response had high values
T2 sequence (whole entry): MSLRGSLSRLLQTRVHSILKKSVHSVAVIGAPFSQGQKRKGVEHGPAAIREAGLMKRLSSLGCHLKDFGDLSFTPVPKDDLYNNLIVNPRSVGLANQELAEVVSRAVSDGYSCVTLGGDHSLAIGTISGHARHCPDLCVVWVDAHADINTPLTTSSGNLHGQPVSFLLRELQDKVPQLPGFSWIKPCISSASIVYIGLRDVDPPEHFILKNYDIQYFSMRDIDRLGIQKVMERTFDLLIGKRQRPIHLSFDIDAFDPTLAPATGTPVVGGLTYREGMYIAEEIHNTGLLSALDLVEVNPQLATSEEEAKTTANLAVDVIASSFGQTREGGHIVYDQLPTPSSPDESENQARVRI

[5] = target: T3, Proteasome subunit beta (Trypanosoma cruzi) (UniProt O96673); assay: Trypanosoma cruzi proteasome chymotrypsin-like activity (TcProtChymo) assay.; further: in the data most compounds retested in dose-response had high values; assay type: functional; details: 9.37 µM
T3 sequence (whole entry): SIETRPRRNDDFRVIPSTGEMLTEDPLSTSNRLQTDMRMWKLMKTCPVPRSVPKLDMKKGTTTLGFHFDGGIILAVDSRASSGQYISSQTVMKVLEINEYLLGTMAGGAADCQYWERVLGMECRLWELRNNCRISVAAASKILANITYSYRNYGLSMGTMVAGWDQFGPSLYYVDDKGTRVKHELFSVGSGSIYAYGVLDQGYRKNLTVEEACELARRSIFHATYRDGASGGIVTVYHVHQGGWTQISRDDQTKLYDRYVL

Homo sapiens = species: Homo sapiens; assay: To identify inhibition of the IFN signalling (Jak-Stat) pathway via expression of an eGFP reporter gene under the control of an IFN-stimulated response element (ISRE) containing MxA promoter.; assay type: functional; details: 30 µM
[6] = target: T4, Tyrosyl-tRNA synthetase, putative (Trypanosoma cruzi (strain CL Brener)) (UniProt Q4DSP6); assay: Trypanosoma cruzi tyrosyl tRNA synthetase (TcYRS) _High Tyrosine SOP; assay type: functional; details: 30 µM; further: in the data most compounds retested in dose-response had high values
T4 sequence (whole entry): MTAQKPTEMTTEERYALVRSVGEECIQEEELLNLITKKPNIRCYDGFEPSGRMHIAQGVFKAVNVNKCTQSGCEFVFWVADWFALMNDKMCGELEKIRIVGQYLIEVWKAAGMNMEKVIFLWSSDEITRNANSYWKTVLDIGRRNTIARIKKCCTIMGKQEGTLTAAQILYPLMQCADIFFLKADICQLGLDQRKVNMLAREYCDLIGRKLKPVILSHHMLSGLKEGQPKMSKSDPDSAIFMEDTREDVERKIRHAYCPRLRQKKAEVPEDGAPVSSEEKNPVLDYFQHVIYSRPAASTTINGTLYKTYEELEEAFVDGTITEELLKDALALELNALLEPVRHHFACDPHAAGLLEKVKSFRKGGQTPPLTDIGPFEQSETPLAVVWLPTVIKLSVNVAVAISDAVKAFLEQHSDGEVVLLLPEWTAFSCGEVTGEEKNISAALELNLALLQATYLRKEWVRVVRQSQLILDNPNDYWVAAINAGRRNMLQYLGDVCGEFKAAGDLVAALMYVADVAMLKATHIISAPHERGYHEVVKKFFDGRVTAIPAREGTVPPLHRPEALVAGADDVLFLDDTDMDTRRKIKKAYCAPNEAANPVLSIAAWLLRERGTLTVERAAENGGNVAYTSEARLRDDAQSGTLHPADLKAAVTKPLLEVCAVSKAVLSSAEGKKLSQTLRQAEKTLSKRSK

[7] = target: T4, Tyrosyl-tRNA synthetase, putative (Trypanosoma cruzi (strain CL Brener)); assay: Trypanosoma cruzi tyrosyl tRNA synthetase (TcYRS) SOP; assay type: functional; details: 30 µM
[8] = target: Chromo domain-containing protein 1 (Saccharomyces cerevisiae (strain ATCC 204508 / S288c) (Baker's yeast)) (UniProt P32657); assay: ScCHD-1 Enzyme Inhibition Assay; assay type: functional; details: 30 µM; further: in the data most compounds retested in dose-response had high values
Chromo domain-containing protein 1 (Saccharomyces cerevisiae (strain ATCC 204508 / S288c) (Baker's yeast)), sequence (P32657 whole entry, the tested form may be a part): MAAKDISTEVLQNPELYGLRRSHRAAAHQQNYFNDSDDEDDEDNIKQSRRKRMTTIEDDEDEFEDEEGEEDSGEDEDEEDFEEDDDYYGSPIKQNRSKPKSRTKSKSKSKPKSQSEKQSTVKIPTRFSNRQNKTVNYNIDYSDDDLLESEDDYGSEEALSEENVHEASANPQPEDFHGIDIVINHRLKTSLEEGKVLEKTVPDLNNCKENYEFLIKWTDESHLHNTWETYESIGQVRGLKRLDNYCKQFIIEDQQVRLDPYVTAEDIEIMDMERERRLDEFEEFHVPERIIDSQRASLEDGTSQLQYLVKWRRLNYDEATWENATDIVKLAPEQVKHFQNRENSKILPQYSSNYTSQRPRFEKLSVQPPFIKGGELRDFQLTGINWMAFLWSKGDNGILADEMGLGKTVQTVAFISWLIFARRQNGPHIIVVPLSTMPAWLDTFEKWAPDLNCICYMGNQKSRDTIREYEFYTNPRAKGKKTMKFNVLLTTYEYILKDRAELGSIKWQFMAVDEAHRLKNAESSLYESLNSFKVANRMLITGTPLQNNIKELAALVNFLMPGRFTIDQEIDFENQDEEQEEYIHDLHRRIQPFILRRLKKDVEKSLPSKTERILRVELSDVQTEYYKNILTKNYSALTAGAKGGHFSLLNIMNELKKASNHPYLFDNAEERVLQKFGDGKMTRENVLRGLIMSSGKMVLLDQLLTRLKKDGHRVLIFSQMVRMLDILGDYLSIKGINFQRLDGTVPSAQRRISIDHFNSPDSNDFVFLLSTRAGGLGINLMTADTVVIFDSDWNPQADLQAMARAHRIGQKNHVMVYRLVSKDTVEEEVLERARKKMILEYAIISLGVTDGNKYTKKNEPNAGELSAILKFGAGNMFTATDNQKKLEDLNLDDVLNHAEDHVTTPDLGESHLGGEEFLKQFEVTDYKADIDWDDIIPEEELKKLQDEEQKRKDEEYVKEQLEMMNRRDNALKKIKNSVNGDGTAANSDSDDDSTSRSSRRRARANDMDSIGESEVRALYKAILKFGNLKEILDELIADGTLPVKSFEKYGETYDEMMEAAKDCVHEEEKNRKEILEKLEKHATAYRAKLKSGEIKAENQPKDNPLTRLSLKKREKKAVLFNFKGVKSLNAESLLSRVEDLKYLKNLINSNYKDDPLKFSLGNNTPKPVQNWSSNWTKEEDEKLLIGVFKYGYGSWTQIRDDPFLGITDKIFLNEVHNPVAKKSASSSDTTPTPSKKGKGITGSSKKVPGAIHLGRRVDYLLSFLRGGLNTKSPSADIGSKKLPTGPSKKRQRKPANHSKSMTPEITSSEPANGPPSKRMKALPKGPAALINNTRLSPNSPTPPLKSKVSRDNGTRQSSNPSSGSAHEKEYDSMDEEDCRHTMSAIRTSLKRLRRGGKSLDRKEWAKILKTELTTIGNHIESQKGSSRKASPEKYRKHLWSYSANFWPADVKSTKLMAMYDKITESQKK

Protein translocase subunit SecA (Escherichia coli (strain K12)), sequence (P10408 whole entry): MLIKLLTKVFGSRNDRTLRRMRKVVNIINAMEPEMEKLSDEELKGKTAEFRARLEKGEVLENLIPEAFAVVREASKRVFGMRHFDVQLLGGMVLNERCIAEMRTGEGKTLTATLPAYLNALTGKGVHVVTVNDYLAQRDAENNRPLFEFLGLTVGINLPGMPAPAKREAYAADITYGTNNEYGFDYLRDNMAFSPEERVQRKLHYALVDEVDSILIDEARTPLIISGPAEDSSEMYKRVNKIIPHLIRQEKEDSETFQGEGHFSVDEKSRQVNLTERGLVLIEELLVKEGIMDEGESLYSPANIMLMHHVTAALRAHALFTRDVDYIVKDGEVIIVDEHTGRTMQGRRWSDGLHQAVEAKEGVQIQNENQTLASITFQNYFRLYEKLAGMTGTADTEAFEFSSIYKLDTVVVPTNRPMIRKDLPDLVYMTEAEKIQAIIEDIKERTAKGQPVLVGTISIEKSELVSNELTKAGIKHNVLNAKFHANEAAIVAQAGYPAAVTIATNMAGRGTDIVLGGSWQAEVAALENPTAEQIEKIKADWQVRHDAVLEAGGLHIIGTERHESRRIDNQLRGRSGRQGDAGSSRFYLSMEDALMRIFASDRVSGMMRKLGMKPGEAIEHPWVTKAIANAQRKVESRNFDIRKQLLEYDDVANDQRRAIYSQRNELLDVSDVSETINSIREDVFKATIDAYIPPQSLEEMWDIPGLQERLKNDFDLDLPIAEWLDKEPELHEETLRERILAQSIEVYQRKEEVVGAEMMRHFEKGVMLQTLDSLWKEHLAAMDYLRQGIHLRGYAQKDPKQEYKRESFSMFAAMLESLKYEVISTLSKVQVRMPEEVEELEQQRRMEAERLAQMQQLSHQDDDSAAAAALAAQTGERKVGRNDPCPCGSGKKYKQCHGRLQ

Row | SMILES | Percent Effect [1] [%] | Percent Effect [2] [%] | Percent Effect [3] [%] | Percent Effect (Trypanosoma cruzi) [%] | Percent Effect [4] [%] | Percent Effect [5] [%] | Percent Effect (Homo sapiens) [%] | Percent Effect [6] [%] | Percent Effect [7] [%] | Percent Effect [8] [%]
1 | c1ccc(-c2nc(CN3CCc4c(ncn4C4CC4)C3)cs2)cc1 | -0.517 | 5.2 | -12.1 | -0.933 | -7.99 | 16 | 28.5 | 12.8 | 18.8 | -8.68
2 | CN(C)S(=O)(=O)N1CCCC(c2cccc(Cc3ccccc3)n2)C1 (stereo not given) | -0.482 | 6.67 | -7.39 | -6.31 | -5.31 | 14.4 | 58.5 | -5.29 | 0 | -8.36
3 | CNc1snc(C)c1C(=O)N1CCCC(n2ccnc2C(C)C)C1 (stereo not given) | -0.908 | 0 | 1.03 | 2.21 | 0.444 | 5 | 14.7 | 1.58 | 0 | -1.07
4 | CCCNC(=O)c1cc2c(c3ccccc3n2C)n1C(=O)N(C)C | -4.26 | -1.3 | 2.88 | -5.16 | 1.22 | 9.62 | -12.8 | 2.63 | 5.13 | -7.15
5 | CC[C@H](C)Nc1nccc(-c2cnc3sc(C)c(C)n3c2=O)n1 | -6.51 | 0 | 0.241 | -3.61 | -3.55 | 12.6 | 15.3 | -3.68 | -10.3 | -9.65
6 | CN1CCC/C1=N\S(=O)(=O)c1ccc(NC(=O)CCc2cccs2)cc1 | 2.31 | 20.8 | 5.99 | 2.05 | 12.1 | 5.79 | 16.7 | 7.84 | 28.2 | -8.39
7 | NC(=O)C1CCC(NC(=O)COc2ccc(Cl)c(Cl)c2)CC1 (stereo not given) | -4.03 | 10.4 | 8.56 | 6.16 | -5.94 | 9.12 | 8.8 | 5.88 | 23.5 | -8.52
8 | O=C(c1ccnnc1)N1CCC2(CC1)CC(N1CCOCC1)C2 | 0.141 | 14.3 | -2.15 | -2.25 | 5.48 | 13.8 | 22.2 | 4.83 | 2.5 | -8.83
9 | CC(=O)NCCC(=O)NCc1cccnc1-n1cnc2ccccc21 | 0.292 | 0 | 2.93 | 6.69 | 12.2 | 1.71 | -5.79 | -0.532 | 2.44 | 98.3
10 | COC(=O)CC(c1ccccc1)c1oc(C)cc(=O)c1O (stereo not given) | -10.4 | 0 | 4.84 | -5.33 | -1.75 | 1.71 | 6.47 | 1.6 | 0 | -1.53
11 | COc1ccc2c(c1)OCC(CNC(=O)c1ccncc1)C2 (stereo not given) | -6.47 | 13.5 | 11.5 | 7.66 | 43.7 | 20.4 | 32.2 | 7.98 | 19.5 | 71.9
12 | Cc1cc(C)n(CC2CCCCN2C(=O)c2ccc3c(c2)OCO3)n1 (stereo not given) | -0.864 | 5.33 | -0.84 | -6.22 | 1.33 | 7.38 | 8.9 | 2.63 | 10.3 | -0.951
13 | NC(=O)N1CCC2(CC1)CN(Cc1cccnc1)C(=O)CO2 | -0.758 | 11.7 | 1.96 | -0.188 | 1.37 | 8.5 | -22.1 | 10.6 | 15 | -1.18
14 | c1cnnc(N2CCCC2CNCc2nc(C3CC3)no2)c1 (stereo not given) | -0.891 | -7.69 | 1.93 | 12.1 | 1.64 | 1.11 | -18.5 | 6.22 | 6.02 | 8.01
15 | CCCn1ncc2c(C(=O)Nc3n[nH]c(SC)n3)cc(C3CC3)nc21 | -0.744 | 14.7 | -0.527 | -0.395 | -13.7 | 11.8 | 13.4 | -10.6 | 17.5 | -26.6
16 | O=C(c1ncccn1)N1C[C@H]2CCC[C@@]2(COCc2cccnc2)C1 | -6.88 | 3.9 | -0.0107 | -1.46 | -4.45 | 10.3 | 89.1 | -2.63 | -7.69 | -1.21
17 | CCc1nc(C2CCCN2CCn2cncn2)no1 (stereo not given) | -1.22 | 5.2 | 7.59 | -0.187 | 3.07 | 3.86 | 1.29 | 1.96 | 7.06 | -4.93
18 | COc1cccc(COCC(=O)N2CCCC(n3ccnc3C)C2)c1 (stereo not given) | -2.06 | -5.13 | -2.52 | 4.6 | 4.92 | -4.35 | 19.1 | -3.35 | 1.21 | 2.95
19 | NCc1cn(-c2ccccc2C(=O)NCc2cccc(Cl)c2)cn1 | 0.846 | 9.33 | -1.67 | -7.3 | 1.33 | 6.4 | -3.19 | 3.17 | 12.5 | -24.5
20 | Cc1nc(CN2CCO[C@@H]3CN(C(=O)NC(C)C)CC[C@@H]3C2)cs1 | -3.94 | 1.3 | 0.95 | -3.8 | -0.405 | 1.85 | -21.3 | 3.68 | 7.69 | -1.55
21 | CCc1nc(CC(=O)N2CCCC2Cn2cccn2)cs1 (stereo not given) | -2.88 | 2.67 | 6.12 | 0.402 | 4.43 | 6.19 | -17.2 | 2.63 | 7.69 | -10

Reference: ChEMBL document CHEMBL3988442, “University of Dundee, Small-Polar-MMV Screening Library” (2021)
